Composite z-score and z-score data for 16 compounds are collected here from PubChem BioAssay.

Assay [1] in a line: binders of probe aFSTL3 on microarray, primary screen, stem cell growth factor project, biochemical, small-molecule microarray, fluorescence 635/667 (AID 1064).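 Further: measures binding of the biotinylated anti-FSTL3 antibody to printed compounds.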 Conditions: higher = more signal.
A short description of assay [2]: binders from COS7 lysate, DM2A8 probe, primary screen, torsin A project, cell lysate, small-molecule microarray, fluorescence 635/667 (AID 1065). The conditions noted are these: higher = more signal, COS7 lysate expressing mutant human TOR1A.
A short description of assay [3]: binders of probe aFGF2 on microarray, primary screen, stem cell growth factor project, biochemical, small-molecule microarray, fluorescence 635/667 (AID 1067).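 Further: measures binding of biotinylated aFGF2 protein to printed compounds on slides; z-score merges feature fluorescence and signal-to-noise across triplicate slides.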 The conditions noted are these: higher = more signal.
Assay [4] can be described thus: binders of probe aFGF10 on microarray, primary screen, stem cell growth factor project, biochemical, small-molecule microarray, fluorescence 635/667 (AID 1071).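 Further: score merges 667 nm spot intensity and signal to noise from triplicate slides.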 Conditions: higher = more signal.
In assay [5] the target is Neurogenic locus notch homolog protein 2 (Homo sapiens) (UniProt Q04721). Put plainly: Notch2 binders on small-molecule microarrays, primary screen, biochemical, small-molecule microarray, 635 nm fluorescence, stem cell growth factors (AID 1073). Conditions: Notch2 binding, higher = more signal.
Sequence of Neurogenic locus notch homolog protein 2 (Homo sapiens) (Q04721 whole entry, looked up, canonical isoform): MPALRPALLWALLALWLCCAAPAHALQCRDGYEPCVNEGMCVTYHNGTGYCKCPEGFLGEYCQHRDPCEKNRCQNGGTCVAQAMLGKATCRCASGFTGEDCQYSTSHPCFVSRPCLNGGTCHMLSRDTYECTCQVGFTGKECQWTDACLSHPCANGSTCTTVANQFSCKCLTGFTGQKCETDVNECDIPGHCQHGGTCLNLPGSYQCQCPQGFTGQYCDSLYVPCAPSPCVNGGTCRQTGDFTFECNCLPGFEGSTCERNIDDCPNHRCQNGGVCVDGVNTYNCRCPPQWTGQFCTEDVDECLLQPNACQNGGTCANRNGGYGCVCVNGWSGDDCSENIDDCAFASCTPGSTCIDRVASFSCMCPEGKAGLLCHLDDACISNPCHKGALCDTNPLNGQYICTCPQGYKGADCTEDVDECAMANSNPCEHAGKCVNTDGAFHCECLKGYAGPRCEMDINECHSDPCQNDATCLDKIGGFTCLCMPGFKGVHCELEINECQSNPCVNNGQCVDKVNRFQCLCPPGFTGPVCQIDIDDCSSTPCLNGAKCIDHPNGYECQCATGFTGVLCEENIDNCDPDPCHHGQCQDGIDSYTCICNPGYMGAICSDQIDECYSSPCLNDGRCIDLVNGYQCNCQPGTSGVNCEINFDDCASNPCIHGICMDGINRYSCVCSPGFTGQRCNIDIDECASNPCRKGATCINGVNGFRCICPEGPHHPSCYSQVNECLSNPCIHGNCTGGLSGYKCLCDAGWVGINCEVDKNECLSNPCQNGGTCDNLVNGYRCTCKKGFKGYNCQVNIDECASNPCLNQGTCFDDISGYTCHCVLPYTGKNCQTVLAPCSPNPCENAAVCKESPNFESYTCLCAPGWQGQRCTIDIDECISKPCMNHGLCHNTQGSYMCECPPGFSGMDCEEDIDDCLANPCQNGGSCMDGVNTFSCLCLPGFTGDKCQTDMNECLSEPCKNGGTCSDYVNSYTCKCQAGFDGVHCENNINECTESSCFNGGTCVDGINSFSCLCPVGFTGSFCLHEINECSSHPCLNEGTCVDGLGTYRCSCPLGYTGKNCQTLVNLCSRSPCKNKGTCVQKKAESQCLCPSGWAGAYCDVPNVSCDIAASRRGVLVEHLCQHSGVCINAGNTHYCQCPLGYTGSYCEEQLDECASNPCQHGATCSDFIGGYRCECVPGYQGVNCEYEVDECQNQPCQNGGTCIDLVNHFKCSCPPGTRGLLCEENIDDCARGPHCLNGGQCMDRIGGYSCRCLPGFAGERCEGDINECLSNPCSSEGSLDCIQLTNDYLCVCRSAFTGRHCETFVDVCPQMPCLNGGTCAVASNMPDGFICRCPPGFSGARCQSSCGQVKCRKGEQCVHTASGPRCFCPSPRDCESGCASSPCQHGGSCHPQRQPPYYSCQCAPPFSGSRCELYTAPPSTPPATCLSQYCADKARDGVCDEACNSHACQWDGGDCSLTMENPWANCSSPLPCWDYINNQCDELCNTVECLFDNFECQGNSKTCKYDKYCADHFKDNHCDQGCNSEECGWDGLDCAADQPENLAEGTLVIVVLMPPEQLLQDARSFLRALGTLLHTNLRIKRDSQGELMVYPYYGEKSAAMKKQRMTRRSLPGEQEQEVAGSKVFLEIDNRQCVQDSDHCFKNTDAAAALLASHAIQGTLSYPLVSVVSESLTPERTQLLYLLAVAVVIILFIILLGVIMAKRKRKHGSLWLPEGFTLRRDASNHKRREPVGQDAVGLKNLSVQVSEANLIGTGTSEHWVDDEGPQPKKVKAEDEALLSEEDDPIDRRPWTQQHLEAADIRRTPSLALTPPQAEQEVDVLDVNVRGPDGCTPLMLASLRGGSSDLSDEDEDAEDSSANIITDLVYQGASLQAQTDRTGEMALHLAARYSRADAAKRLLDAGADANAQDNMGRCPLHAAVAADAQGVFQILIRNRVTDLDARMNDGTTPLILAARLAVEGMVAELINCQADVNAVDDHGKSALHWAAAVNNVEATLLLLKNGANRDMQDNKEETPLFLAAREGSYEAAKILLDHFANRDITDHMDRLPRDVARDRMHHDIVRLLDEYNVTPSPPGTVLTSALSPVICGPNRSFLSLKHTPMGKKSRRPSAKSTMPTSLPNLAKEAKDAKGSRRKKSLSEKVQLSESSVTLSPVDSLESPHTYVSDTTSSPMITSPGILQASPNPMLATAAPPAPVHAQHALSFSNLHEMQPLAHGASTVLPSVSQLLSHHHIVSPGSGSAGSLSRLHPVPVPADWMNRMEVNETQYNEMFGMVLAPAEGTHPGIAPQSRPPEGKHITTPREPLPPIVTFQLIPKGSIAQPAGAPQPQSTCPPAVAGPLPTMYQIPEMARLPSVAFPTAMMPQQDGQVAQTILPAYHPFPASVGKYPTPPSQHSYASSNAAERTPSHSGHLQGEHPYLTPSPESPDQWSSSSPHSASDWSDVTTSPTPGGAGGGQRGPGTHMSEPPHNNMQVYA
The target in assay [6] is Pro-neuregulin-1, membrane-bound isoform (Homo sapiens) (UniProt Q02297). Put plainly: NRG1 binders on small-molecule microarrays, primary screen, psychiatric disease protein project, biochemical, small-molecule microarray, fluorescence 635/667 (AID 1075).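 Further: score combines 667 nm spot fluorescence with signal to noise.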 The conditions noted are these: NRG1 binding, 635 nm fluorescence, higher = more signal.
Sequence of Pro-neuregulin-1, membrane-bound isoform (Homo sapiens) (Q02297 whole entry, looked up, the tested form may be a part, canonical isoform): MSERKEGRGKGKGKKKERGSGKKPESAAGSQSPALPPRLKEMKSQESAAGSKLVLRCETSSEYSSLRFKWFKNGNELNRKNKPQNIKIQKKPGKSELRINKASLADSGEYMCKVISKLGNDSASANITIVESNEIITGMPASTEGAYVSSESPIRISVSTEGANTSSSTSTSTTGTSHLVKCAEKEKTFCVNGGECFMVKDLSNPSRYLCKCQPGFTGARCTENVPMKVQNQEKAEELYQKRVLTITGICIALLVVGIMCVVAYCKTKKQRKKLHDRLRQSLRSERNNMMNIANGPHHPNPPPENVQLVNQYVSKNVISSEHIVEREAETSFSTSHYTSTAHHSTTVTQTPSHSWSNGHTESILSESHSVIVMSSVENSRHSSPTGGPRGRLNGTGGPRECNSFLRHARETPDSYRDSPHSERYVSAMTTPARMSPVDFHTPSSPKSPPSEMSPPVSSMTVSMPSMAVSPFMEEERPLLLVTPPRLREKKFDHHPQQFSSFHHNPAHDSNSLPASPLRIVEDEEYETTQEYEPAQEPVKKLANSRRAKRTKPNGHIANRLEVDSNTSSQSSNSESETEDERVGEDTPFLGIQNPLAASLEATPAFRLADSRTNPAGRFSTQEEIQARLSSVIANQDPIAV
For assay [7], the system named is Neuregulin-1 EGF-like domain. Put plainly: binders of neuregulin-1 EGF-like domain, primary screen, biochemical, small-molecule microarray, 635 nm fluorescence (AID 1081).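 Further: binding of the protein to compounds printed on small-molecule microarray slides.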 The conditions noted are these: small-molecule microarray binding, higher = more signal.
A short description of assay [8]: FRG1 promoter luciferase signal modulators, primary screen, FRG1 inhibition for FSHD, cell-based, C2C12 myotubes, firefly/Renilla luciferase, luminescence (AID 1084). Conditions: higher = more signal, called active from +8 up or from −8 down.
Assay [9] in a line: binders of probe aFST on microarray, primary screen, stem cell growth factor project, biochemical, small-molecule microarray, fluorescence 635/667 (AID 1086).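 Further: score merges 667 nm fluorescence with signal-to-noise of each printed compound spot.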 The conditions noted are these: higher = more signal.
A short description of assay [10]: binders of probe aHhip on microarray, primary screen, stem cell growth factor project, biochemical, small-molecule microarray, fluorescence 635/667 (AID 1087).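 Further: score merges spot fluorescence at 667nm with spot signal to noise ratio.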 The conditions noted are these: higher = more signal.

Each structure is given as a SMILES string. Activity calls are given as the source filed them.

Consider `CC(C)CCC[C@@H](C)[C@H]1CC[C@@]2(C)C3=C(CC[C@]12C)[C@@]1(C)CC[C@H](OC(=O)c2ccc(C(F)(F)F)nc2)C(C)(C)C1CC3` (stereo not given in full), for which the composite z-score in [1] was -0.438; in assay [2], 0.441; in assay [3], -0.103; in assay [4], 0.312; in assay [5], 0.443; in assay [6] it was -0.323. Besides, the figures for the composite z-score in assay [7], in [9] and in [10] were 0.198, -0.108 and 0.223, respectively. Further, the z-score in [8] was -1.46 (inactive).

On to `O=C(O)C1N=C(c2ccc(OCCCO)cc2)N(c2ccccc2)O1` (stereo not given), for which the composite z-score in [1] was 0.158; in assay [2], 0.0642; in assay [3], -0.0474; in assay [4] it was 0.499; in [5], 0.778; in [6], -0.145. The results for the composite z-score in assay [7], in [9] and in assay [10] were 0.527, -0.288 and -0.136, respectively. For the same compound, in assay [8], the z-score was 2.09 (inactive).

Turning to `CO[C@H]1O[C@H](CO)[C@@H](OC(=O)Nc2cccc(F)c2)[C@H](OC(=O)Nc2ccccc2)[C@H]1OC(=O)Nc1ccccc1`, the composite z-score in assay [1] is -0.246; in assay [2], 1.35; in [3] it was 0.0664; in assay [4], 0.466; in assay [5], 1.07; in assay [6] it was 0.981. Moreover, the composite z-score in [7] was 1.36; in assay [9], 0.724; in [10], -0.191. In assay [8], the z-score is 0.746 (inactive).

`C[C@H]1C2[C@H](Cc3ccccc3)NC(=O)[C@]23C(=O)NCC(=O)N2CCC[C@H]2C(=O)NC/C=C/CCC/C=C/C3[C@@H]2O[C@]12C` (stereo not given in full): the composite z-score in [1] is -0.106; in assay [2], -0.511; in [3], -0.191; in assay [4], -0.261; in assay [5] it was -0.754; in assay [6], -0.0754. The composite z-score in [7] was -0.125; in [9] it was -0.653; in assay [10], -0.249. Moreover, in [8], the z-score is -0.111 (inactive).

On to `CC=CC(O)C1C=CC2C(=O)N(C)C(=O)C2N1N(c1ccccc1)c1ccccc1` (stereo not given), for which the composite z-score in assay [1] is -0.108; in assay [2], 0.273; in [3], -0.0567; in assay [4], 0.367; in [5], 1.44; in [6] it was 0.837. Also, the composite z-score was 1.12 in [7], -0.132 in assay [9] and -0.201 in [10]. For the same compound, the z-score in assay [8] is 0.621 (inactive).

For the compound `NC(=O)NCC#Cc1ccc2c(c1)[C@]1(C(=O)N2)[C@H](C(=O)O)[C@H]2C(=O)O[C@H](c3ccccc3)[C@H](c3ccccc3)N2[C@@H]1c1ccc(O)cc1`, the composite z-score in assay [1] is 2.62; in assay [2] it was -0.0893; in assay [3], -0.0098; in assay [4] it was -0.135; in assay [5], 0.053; in [6] it was 0.441. Besides, the composite z-score was -0.293 in assay [7], 1.83 in assay [9] and 0.182 in assay [10]. Moreover, the z-score in [8] was 1.5 (inactive).

As for `O=C1NC(=O)C2C1C=CC(C(O)C1CC=CCC1)N2Nc1ccccn1` (stereo not given), the composite z-score in [1] is 0.0882; in assay [2] it was 0.922; in [3], 0.135; in assay [4], 0.938; in [5], 1.2; in assay [6], -0.0625. In addition, the results for the composite z-score in assay [7], in [9] and in assay [10] were 1.11, 0.324 and -0.445, respectively. Also, in assay [8], the z-score was 0.845 (inactive).

For `O=C1O[C@H](c2ccccc2)[C@H](c2ccccc2)N2[C@H]1[C@@H](C(=O)NC[C@H](O)c1ccccc1)[C@]1(C(=O)Nc3ccc(C#CC4=CCCCC4)cc31)[C@H]2c1ccccc1OCCO`, the composite z-score was 0.185 in assay [1]; 0.463 in [2]; 0.0637 in [3]; 0.496 in assay [4]; 0.908 in assay [5]; 0.298 in assay [6]. In addition, the composite z-score in assay [7] was 1.07; in assay [9], 0.599; in [10], -0.0645. The z-score in [8] is -0.341 (inactive).

For `NC(=O)[C@@]1(Cc2ccccc2)N=C(c2ccc(OCCCO)cc2)O[C@H]1c1ccccc1`, the composite z-score in assay [1] was 0.264; in assay [2], -0.154; in [3], -0.0891; in [4], 0.501; in assay [5], 1.08; in assay [6] it was 1.45. Further, the composite z-score in assay [7] was 0.994; in [9], 0.182; in [10], -0.189. For the same compound, in [8], the z-score is -2.16 (inactive).

For the compound `NC(=O)[C@@H]1[C@H]2C(=O)O[C@H](c3ccccc3)[C@H](c3ccccc3)N2[C@H](c2ccc(O)cc2)[C@@]12C(=O)Nc1ccc(C#CC3=CCCCC3)cc12`, the composite z-score in [1] is -0.542; in [2], 0.103; in assay [3] it was -0.222; in assay [4] it was 0.604; in assay [5], -0.173; in assay [6] it was 1.68. Moreover, the composite z-score in assay [7] is 1.15; in assay [9] it was -0.21; in assay [10], -0.357. Further, in assay [8], the z-score is 0.009 (inactive).

For `O=C(NC1CC1)[C@@H]1c2ccccc2C(=O)N(Cc2cc(F)cc(C(F)(F)F)c2)[C@H]1c1ccc(CO)cc1`, the composite z-score was 0.388 in assay [1]; 0.195 in [2]; -0.172 in [3]; 0.327 in assay [4]; -0.697 in [5]; -0.13 in assay [6]. In addition, the composite z-score in assay [7] is 1.04; in assay [9], 0.254; in [10] it was -0.194. Further, the z-score in [8] was -0.594 (inactive).

Regarding `O=C1O[C@H](c2ccccc2)[C@H](c2ccccc2)N2[C@H]1[C@@H](C(=O)N1CCN(c3ncccn3)CC1)[C@]1(C(=O)Nc3ccc(C#CC4=CCCCC4)cc31)[C@H]2c1ccccc1OCCO`, the composite z-score in [1] is -0.218; in [2], 0.337; in assay [3] it was 0.009; in assay [4], 0.548; in [5], 1.25; in assay [6] it was 0.694. The composite z-score in [7] turned out to be 1.26; in [9], 0.239; in [10] it was 0.0139. In assay [8], the z-score is -0.342 (inactive).

With `CCOC(=O)[C@H]1C/C=C/C[C@H](C(=O)OCC)C(=O)O[C@H]2[C@@H](OC)O[C@H](CO)[C@@H](OC(=O)c3ccc(Br)cc3)[C@@H]2OC1=O`, the composite z-score in assay [1] was 0.0086; in [2] it was 0.014; in assay [3], -0.0459; in assay [4] it was -0.0304; in [5], -0.0686; in assay [6], 0.132. Besides, the composite z-score in assay [7] is 0.517; in [9], -0.0976; in assay [10], 0.0566. Besides, the z-score in assay [8] is -0.0847 (inactive).

Consider `O=C1[C@@]23C=C(Br)[C@H](C[C@@H]2COC3)[C@]12CO2`, for which the composite z-score was -0.199 in assay [1]; -0.582 in assay [2]; -0.12 in assay [3]; -0.536 in [4]; -1.71 in [5]; -0.279 in [6]. The composite z-score in assay [7] is -1.15; in assay [9], -0.541; in assay [10], -0.0065. In addition, the z-score in [8] is 0.126 (inactive).

For `CC(C)NC(=O)[C@@H]1c2ccccc2C(=O)N(C(C)C)[C@H]1c1ccc(CO)cc1`, the composite z-score in assay [1] was 0.473; in assay [2], 0.0121; in assay [3], -0.0064; in assay [4], -0.057; in assay [5], -0.78; in [6], 0.853. Further, the values for the composite z-score in assay [7], in [9] and in [10] were 1.47, -0.868 and -0.236, respectively. Besides, in [8], the z-score is 0.229 (inactive).

As to `COCCOC(=O)N1C(=O)[C@@]2(c3cc(C#CC4=CCCCC4)ccc31)[C@H](C(N)=O)[C@H]1C(=O)O[C@H](c3ccccc3)[C@H](c3ccccc3)N1[C@@H]2c1ccc(O)cc1`, the composite z-score in [1] is -0.0926; in assay [2], 0.368; in [3] it was 0.0122; in [4], 0.683; in [5], 1.28; in assay [6], 0.758. Besides, the composite z-score was found to be 1.11 in assay [7], 0.416 in [9] and 0.0623 in assay [10]. In addition, the z-score in [8] is -0.95 (inactive).
